The text below walks through data of PubChem BioAssay (Tox21).

Test [1] is described as follows: qHTS assay to identify small molecule antagonists of the sonic hedgehog signaling (Shh) pathway (AID 1259369; calls by dose curve; also: nearly all actives have a fitted effect of over 45% in size; also: potency is read from the fitted curve at half-maximal effect). Summed up:
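Inhibition of Shh signalling is measured as reduced Gli1-response-element firefly luciferase output in an NIH/3T3-derived stable reporter clone stimulated with conditioned medium for 24hr.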
In general terms: In qHTS, concentration-response curves come from the screen itself.

For test [2], the target named is Estrogen receptor beta (Homo sapiens) (UniProt Q92731). As to the kind of experiment: qHTS assay to identify small molecule agonists of the estrogen receptor beta (ER-beta) signaling pathway (AID 1259377; active = well fitted activation curve with a large enough effect in the signal ratio in the repeat runs, not every such curve was filed as active; the % refers to the signal ratio; also: potency is read from the fitted curve at half-maximal effect). The method, boiled down: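 Ratiometric beta-lactamase FRET read-out came after 2 h substrate loading at room temperature. It followed 16 h compound treatment at 37C of GripTite HEK293T cells carrying a UAS-bla reporter, plated in 2% charcoal-stripped FBS medium.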

For test [3] the target is unchanged. The experiment in a line: qHTS assay to identify small molecule antagonists of the estrogen receptor beta (ER-beta) signaling pathway (AID 1259378; active = well fitted inhibition curve with a large enough effect in the signal ratio in the repeat runs, not every such curve was filed as active; the % refers to the signal ratio; also: potency is read from the fitted curve at half-maximal effect). Summed up:
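ER-beta-UAS-bla HEK293T cells in 2% charcoal-stripped FBS medium treated with compound plus 1nM final 17-beta-estradiol for 16 hr at 37C. Beta-lactamase reporter read by FRET substrate fluorescence after 2 hours at room temperature.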

The nature of test [4]: qHTS assay to identify small molecule agonists of the androgen receptor (AR) signaling pathway in the presence of an antagonist - cell viability counter screen (AID 1259379).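 Also: MDA-kb2 human breast cancer cells carrying an MMTV luciferase reporter; series mostly up to about 92 µM; nearly all actives have a fitted effect of over 25% in size.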 Summed up:
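Fluorescence from CellTiter-Fluor, added after 15 hr and read 1 hr later, gave cell viability. Cells were MDA-kb2 exposed to compounds (15 concentrations) in the presence of 3.0uM nilutamide at 37C, 0% CO2.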

Test [5] is described as follows: qHTS assay to identify small molecule agonists of the estrogen receptor beta (ER-beta) signaling pathway - cell viability counter screen (AID 1259380). Also: nearly all actives have a fitted effect of over 30% in size. Also: potency is read from the fitted curve at half-maximal effect. Summed up:
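Same-well viability counter screen. Cells: ER-beta-UAS-bla HEK293T, plated 6 hr before compound, in 2% charcoal-stripped FBS. Compound exposure 16 hr, 37C; viability by CellTiter-Glo luminescence after 30 min at room temperature.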

A short description of test [6]: qHTS assay to identify small molecule antagonists of the estrogen receptor beta (ER-beta) signaling pathway - cell viability counter screen (AID 1259382). Also: series mostly up to about 92 µM; nearly all actives have a fitted effect of over 55% in size. The method, boiled down: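 Following a 6 hr plating period, HEK293T cells carrying a UAS-driven beta-lactamase reporter under ER-beta control received compounds and 1nM E2 (final). After 16 hr at 37C and 2 hr substrate loading, CellTiter-Glo luminescence indicated viability.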

Test [7] in a line: qHTS assay to identify small molecule agonists or antagonists of the thyroid stimulating hormone receptor (TSHR) signaling pathway - wild type cell line counter screen (AID 1259384; calls by dose curve). The method, boiled down:
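Wild-type Hek293 cells, 800/well, 18 h at 37C, then compound with Ro20-1724 for 30 min RT. cAMP by HTRF (cAMP-d2/anti-cAMP cryptate), 1 h RT, fluorescence read. 15 concentrations, triplicates.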

Test [8] has as its target Estrogen receptor (Homo sapiens) (UniProt P03372). The experiment in a line: qHTS assay to identify small molecule agonists of the estrogen receptor alpha (ER-alpha) signaling pathway in the presence of an antagonist (AID 1259383; calls by dose curve; also: top concentration of the series differs between compounds; nearly all actives have a fitted effect of over 15% in size). Summed up: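 Cells are hormone-deprived for 5 days (charcoal-stripped FBS, no phenol red), plated for 24hr, spiked with 10.0nM ICI-182,780, then dosed at 15 concentrations. After 22hr at 37C, ONE-Glo luminescence reports ERE-luciferase activity.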

The target in test [9] is Thyrotropin receptor (Homo sapiens) (UniProt P16473). As to the kind of experiment: qHTS assay to identify small molecule antagonists of the thyroid stimulating hormone receptor (TSHR) signaling pathway (AID 1259385; calls by dose curve; also: nearly all actives have a fitted effect of over 20% in size). The method, boiled down:
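TSHR-HEK293 cells (800/well) plated 18 h, then compounds with Ro20-1724 and TSH at 1.5 ng/mL final, 30 min at room temperature. cAMP quantified by HTRF (cAMP-d2/anti-cAMP-cryptate, 1 h); 15 concentrations in triplicate.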

Test [10] has as its target Androgen receptor (Homo sapiens) (UniProt P10275). The experiment in a line: qHTS assay to identify small molecule agonists of the androgen receptor (AR) signaling pathway in the presence of an antagonist (AID 1259381; calls by dose curve; also: nearly all actives have a fitted effect of over 15% in size; also: potency is read from the fitted curve at half-maximal effect). Summed up: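 Cells are MDA-kb2 (human breast carcinoma, MMTV-luc, AR/GR responsive). Nilutamide is present at 3.0uM final throughout; compounds are added at 15 concentrations and incubated 16hr at 37C before ONE-Glo luminescence detection.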

SMILES strings stand for the structures. Several values for one entry are separate records, joined by “and”; a condition that tells them apart may be missing. Equal entries are not always repeated. Records with an inconclusive call do not appear. Some compounds were tested as several samples or in several runs, with calls that do not always agree. Activity calls are given as the source filed them. Unless noted, calls follow the shape of the dose curve; as a rule, active = well fitted curve in the direction sought with a large enough effect in the repeat runs; inconclusive = weak or mixed curves; inactive = no such curve, though single readings can be large; an effect the other way counts as inactive or inconclusive.

Androgen receptor (Homo sapiens), sequence (P10275 whole entry, looked up): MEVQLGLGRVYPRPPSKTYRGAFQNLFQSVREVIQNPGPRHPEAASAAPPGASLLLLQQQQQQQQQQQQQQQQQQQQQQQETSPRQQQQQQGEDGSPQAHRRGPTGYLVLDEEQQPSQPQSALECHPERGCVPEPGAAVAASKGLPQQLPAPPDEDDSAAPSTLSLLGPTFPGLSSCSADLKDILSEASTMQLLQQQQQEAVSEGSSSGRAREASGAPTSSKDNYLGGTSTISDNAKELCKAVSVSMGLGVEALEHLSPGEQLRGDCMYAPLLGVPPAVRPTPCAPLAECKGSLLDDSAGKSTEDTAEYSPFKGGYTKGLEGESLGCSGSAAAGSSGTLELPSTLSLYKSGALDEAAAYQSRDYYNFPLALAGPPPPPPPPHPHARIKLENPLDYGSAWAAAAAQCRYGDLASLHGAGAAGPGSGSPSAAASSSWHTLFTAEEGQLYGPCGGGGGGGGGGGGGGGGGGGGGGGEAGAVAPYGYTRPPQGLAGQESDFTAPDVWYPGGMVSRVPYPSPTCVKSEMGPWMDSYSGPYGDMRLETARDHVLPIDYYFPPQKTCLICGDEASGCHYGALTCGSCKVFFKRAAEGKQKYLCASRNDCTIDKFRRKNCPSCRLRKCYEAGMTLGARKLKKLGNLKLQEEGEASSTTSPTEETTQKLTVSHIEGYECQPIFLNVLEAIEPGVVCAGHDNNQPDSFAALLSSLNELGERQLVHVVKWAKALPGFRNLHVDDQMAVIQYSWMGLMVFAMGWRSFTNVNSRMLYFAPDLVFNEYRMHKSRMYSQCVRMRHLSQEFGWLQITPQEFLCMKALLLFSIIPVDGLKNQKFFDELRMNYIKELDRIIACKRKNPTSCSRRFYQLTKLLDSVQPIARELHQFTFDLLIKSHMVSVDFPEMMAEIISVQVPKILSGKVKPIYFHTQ
Thyrotropin receptor (Homo sapiens), sequence (P16473 whole entry, looked up): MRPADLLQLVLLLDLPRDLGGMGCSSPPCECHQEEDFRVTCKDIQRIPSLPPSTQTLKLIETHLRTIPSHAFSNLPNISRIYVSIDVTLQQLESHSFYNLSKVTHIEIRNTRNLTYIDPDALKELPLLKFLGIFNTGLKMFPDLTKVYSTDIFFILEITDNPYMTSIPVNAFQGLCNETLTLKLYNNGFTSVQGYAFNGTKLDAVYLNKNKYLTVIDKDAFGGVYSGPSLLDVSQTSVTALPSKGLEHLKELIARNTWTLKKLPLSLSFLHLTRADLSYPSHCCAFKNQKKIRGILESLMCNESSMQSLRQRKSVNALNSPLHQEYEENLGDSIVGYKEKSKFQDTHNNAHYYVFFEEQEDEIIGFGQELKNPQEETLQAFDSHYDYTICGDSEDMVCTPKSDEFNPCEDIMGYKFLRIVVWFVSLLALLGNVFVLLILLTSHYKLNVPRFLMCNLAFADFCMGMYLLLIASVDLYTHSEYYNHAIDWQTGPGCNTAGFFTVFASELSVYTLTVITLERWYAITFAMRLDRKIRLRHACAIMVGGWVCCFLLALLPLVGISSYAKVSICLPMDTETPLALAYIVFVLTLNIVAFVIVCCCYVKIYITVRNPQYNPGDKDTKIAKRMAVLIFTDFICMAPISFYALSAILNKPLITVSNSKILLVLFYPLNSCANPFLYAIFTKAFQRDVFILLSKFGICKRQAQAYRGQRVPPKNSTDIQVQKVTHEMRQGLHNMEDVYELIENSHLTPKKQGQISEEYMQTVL
Estrogen receptor (Homo sapiens), sequence (P03372 whole entry, looked up): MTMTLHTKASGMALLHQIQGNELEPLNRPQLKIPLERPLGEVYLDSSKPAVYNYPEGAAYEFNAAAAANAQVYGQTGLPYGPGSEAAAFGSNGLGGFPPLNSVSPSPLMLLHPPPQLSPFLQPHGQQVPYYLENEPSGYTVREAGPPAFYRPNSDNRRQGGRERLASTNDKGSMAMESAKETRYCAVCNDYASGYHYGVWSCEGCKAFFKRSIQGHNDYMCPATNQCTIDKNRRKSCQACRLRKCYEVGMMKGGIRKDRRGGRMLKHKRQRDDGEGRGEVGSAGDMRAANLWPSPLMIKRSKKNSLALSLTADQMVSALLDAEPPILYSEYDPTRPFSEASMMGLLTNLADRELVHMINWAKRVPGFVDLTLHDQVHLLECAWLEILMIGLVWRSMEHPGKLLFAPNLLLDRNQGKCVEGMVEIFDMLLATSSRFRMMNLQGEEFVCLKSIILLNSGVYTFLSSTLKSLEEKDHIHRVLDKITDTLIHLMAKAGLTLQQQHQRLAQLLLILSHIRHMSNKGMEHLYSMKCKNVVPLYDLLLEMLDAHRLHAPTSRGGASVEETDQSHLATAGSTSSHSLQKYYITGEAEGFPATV
Estrogen receptor beta (Homo sapiens), sequence (Q92731 whole entry, looked up): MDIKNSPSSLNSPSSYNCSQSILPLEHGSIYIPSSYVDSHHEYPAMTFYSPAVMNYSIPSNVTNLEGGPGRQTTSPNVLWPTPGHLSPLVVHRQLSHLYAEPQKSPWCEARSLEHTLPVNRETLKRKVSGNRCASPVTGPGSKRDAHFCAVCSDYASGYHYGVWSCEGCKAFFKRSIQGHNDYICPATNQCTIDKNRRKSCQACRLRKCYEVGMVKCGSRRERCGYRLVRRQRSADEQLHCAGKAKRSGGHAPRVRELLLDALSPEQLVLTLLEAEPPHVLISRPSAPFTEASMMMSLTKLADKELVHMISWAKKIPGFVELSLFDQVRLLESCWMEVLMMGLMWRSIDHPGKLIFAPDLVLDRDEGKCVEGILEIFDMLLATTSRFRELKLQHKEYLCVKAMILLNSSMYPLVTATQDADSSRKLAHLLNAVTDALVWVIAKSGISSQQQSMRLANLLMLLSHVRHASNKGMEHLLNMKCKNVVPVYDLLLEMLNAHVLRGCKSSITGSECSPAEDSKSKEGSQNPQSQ

With `CC(C)CC(C)O` (centres undefined), the Potency entry in test [1], in [2], in [3], in test [4] and in test [5] was “inactive” each time. The result in test [6] and in test [7] was inactive.
As to `CCNC(=S)NCC`, the Potency entry in [1], in test [2], in [3], in [4], in [5] and in test [8] was “inactive” in each case. Moreover, the compound was called inactive in test [6] and in [9].
For `COc1ccc(N)c(C)c1`, the Potency entry in test [1], in test [2], in [3], in [4] and in [5] was “inactive” each time. For the same compound, the compound was classed as inactive in test [6], in test [7] and in [9].
Consider `Cc1ccc(S(=O)(=O)N=C=O)cc1`, for which, in test [1], the Potency is 6 µM (active) and inactive. Also, the Potency entry in test [2], in test [3], in [4], in [5] and in test [8] was “inactive” in each case. Moreover, the compound was called inactive in [6] and in test [7].
For `C[C@]12CCC(=O)C=C1CC[C@@H]1[C@@H]2[C@@H](O)C[C@@]2(C)[C@H]1CC[C@]2(O)C(=O)CO`, the Potency entry in test [1], in test [2], in test [3], in test [4] and in [5] was “inactive” in each case. For the same compound, in [10], the Potency is 246 nM (active) and 150 nM (active). Further, the result in test [6] and in test [9] was inactive.
Consider `CCCCCCCCCCCCCCCC(=O)OC(C)C`, for which the Potency entry in test [1], in test [2], in test [3], in test [4] and in [5] was “inactive” in each case. Moreover, the compound was called inactive in [6].
As to `Cc1ccc([N+](=O)[O-])cc1S(=O)(=O)O`, the Potency entry in test [1], in test [2], in [3], in test [4] and in test [10] was “inactive” throughout. Further, the outcome in test [6] was inactive.
For `COc1ccc(CCC(C)=O)cc1`, the Potency entry in test [1], in test [2], in test [3] and in test [4] was “inactive” in each case. The outcome in test [6], in [7] and in [9] was inactive.
As to `CCCCCCCCCCCCCCCCO`, the Potency entry in [1], in test [2], in test [3] and in test [4] was “inactive” each time. Further, the result in test [6] and in test [7] was inactive.
On to `c1ccc(Oc2ccccc2)cc1`, for which the Potency entry in test [1], in test [2], in test [3] and in test [4] was “inactive” each time. For the same compound, the result in test [6] and in [7] was inactive.
For the compound `CCNc1ccccc1`, the Potency result in [1], in test [2], in test [3], in test [4] and in [10] was “inactive” throughout. For the same compound, the compound was called inactive in test [6] and in test [9].
With `COCCOC(=O)c1ccccc1C(=O)OCCOC`, the Potency entry in test [1], in [2], in test [3], in test [4] and in test [5] was “inactive” in each case. Moreover, the compound was called inactive in [6], in test [7] and in test [9].
`O=c1[nH]cnc2[nH]ncc12`: the Potency entry in test [1], in [2], in test [4] and in test [5] was “inactive” each time. In addition, the Potency in test [3] is 22.2 µM (active) and inactive. Besides, the outcome in [6] was inactive.
In the case of `CC(CCl)OP(=O)(OC(C)CCl)OC(C)CCl` (centres undefined), the Potency result in [1], in test [2], in test [3] and in test [4] was “inactive” each time. Moreover, the result in [6] and in test [7] was inactive.
As for `CC(C)OP(=O)(CP(=O)(OC(C)C)OC(C)C)OC(C)C`, in test [1], the Potency entry was “inactive and 1.19 µM (active)”. Also, the Potency result in test [2], in test [3] and in test [4] was “inactive” each time. Besides, in [6], the compound was classed as inactive.
With `CC(=O)OCCOC(C)=O`, the Potency entry in [1], in test [2], in [3], in test [4] and in [5] was “inactive” each time. Moreover, the result in test [6], in test [7] and in [9] was inactive.
In the case of `CC(C)(C#N)c1cc(Cn2cncn2)cc(C(C)(C)C#N)c1`, the Potency result in [1], in test [2], in [3], in test [4] and in [5] was “inactive” in each case. Moreover, in [6], the result was inactive.
As to `CN(C)c1ccc(O)c2c1C[C@H]1C[C@H]3[C@H](N(C)C)C(=O)C(C(N)=O)=C(O)[C@@]3(O)C(=O)C1=C2O`, the Potency entry in test [1], in test [2], in test [3] and in test [4] was “inactive” in each case. Further, in test [5], the Potency was 86.3 µM (active) and inactive. The compound was called inactive in [6].
For `CN/C(=C\[N+](=O)[O-])NCCSCc1csc(CN(C)C)n1`, the Potency entry in test [1], in [2], in test [3], in test [4], in [5] and in [10] was “inactive” in each case. In addition, the outcome in [6], in [7] and in [9] was inactive.
With `O=C(O)/C=C/C(=O)O`, the Potency result in [1], in test [2], in test [3] and in test [4] was “inactive” in each case. Moreover, the result in test [6] was inactive.
As for `CNC(=S)N(C)C`, the Potency result in test [1], in [2], in test [3], in test [4], in test [5] and in test [8] was “inactive” each time. The outcome in [6] was inactive.
For the compound `C[Si]1(C)O[Si](C)(C)O[Si](C)(C)O[Si](C)(C)O1`, the Potency result in test [1], in test [2], in test [3], in test [4], in test [5] and in test [8] was “inactive” throughout. The call in [6] was inactive.
As to `CN(C)c1ccc(Cc2ccc(N(C)C)cc2)cc1`, the Potency entry in test [1], in [2], in [3] and in test [4] was “inactive” in each case. The compound was called inactive in test [6], in [7] and in test [9].
For `C=CC(C)CCCC(C)(C)O` (centres undefined), the Potency entry in test [1], in [3] and in test [4] was “inactive” each time. Besides, in test [2], the Potency is 54.4 µM (active) and inactive. For the same compound, the result in test [6], in [7] and in [9] was inactive.
